The test system of test [1] is Zika virus NS2B-NS3 protease (linked construct). The test is described as follows: Primary screen NINDS Rhodamine qHTS for Zika virus inhibitors (AID 1347160). Further: nearly all actives have a fitted effect of over 55% in size. In a few lines: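 Purified linked NS2B-NS3 protease (NS2B hydrophilic domain joined to NS3 protease by flexible linker), 25 nM in 10 mM Tris-HCl pH 8.0, 0.01% Tween 20. Compounds titrated, 15 min preincubation at room temperature; 1.5 microM Rhodamine110 substrate, FITC fluorescence change over 15 min.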
On the technique in general: In qHTS, concentration-response curves come from the screen itself.

Test [2] addresses Calcium and integrin-binding protein 1 (Homo sapiens) (UniProt Q99828). The test can be described thus: Primary qHTS for Identification of Calcium Integrin Binding Protein 1 (CIB1) Competitor (AID 1508620). Further: top concentration of the series differs between compounds; on the % scale 0 is the no-effect control and ±100 the full control effect. In a few lines: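 Fluorescence polarization competition: GST-tagged CIB1 (1 uM final) preincubated with compound 15 min at room temperature, then FITC-labelled alphaIIb peptide (100 nM final) added. After 15 min at room temperature, polarization read at Ex 480/Em 540.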

The target in test [3] is Glutathione peroxidase 1 (Homo sapiens) (UniProt P07203). The test can be described thus: Primary qHTS Assay for Inhibitors of Recombinant Selenoprotein Glutathione Peroxidase 1 (GPX1) (AID 1845191). Further: nearly all actives have a fitted effect of over 65% in size. On activity, negative = inhibition: on the % scale 0 is the no-effect control and ±100 the full control effect. Put shortly:
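GR-coupled assay: compounds preincubated 30 min at room temperature with GPX1, then reaction started with CHP; final 10 nM GPX1, 1 mM GSH, 0.5 mM CHP, 0.5 mM NADPH, 100 nM GR, 0.01% BSA, pH 7.5 Tris buffer. NADPH fluorescence (340/450 nm) read at 0 and 15 min.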

Test [4] concerns the target Phospholipid hydroperoxide glutathione peroxidase GPX4 (Homo sapiens) (UniProt P36969). The test can be described thus: Primary qHTS Assay for Inhibitors of Recombinant Selenoprotein Glutathione Peroxidase 4 (GPX4) (AID 1845192). Further: on the % scale 0 is the no-effect control and ±100 the full control effect; nearly all actives have a fitted effect of over 65% in size. In a few lines:
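GR-coupled assay: recombinant GPX4 preincubated 30 min with compound at room temperature; final 200 nM GPX4, 1 mM GSH, 0.5 mM cumene hydroperoxide, 0.5 mM NADPH, 100 nM GR, 0.01% BSA, pH 7.5 Tris. NADPH fluorescence (340/450 nm) read at 0 and 15 min.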

The target in test [5] is Luciferin 4-monooxygenase (Photinus pyralis) (UniProt P08659). The test can be described thus: Primary firefly luciferase (FLuc) qHTS assay for identification of artifact compounds. (AID 1845220). Further: nearly all actives have a fitted effect of over 60% in size. The note with it: outcome: dose series up to 54.1 µM unless noted. In a few lines: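 Titrated compounds were incubated 15 min at RT, protected from light, with luciferin and ATP at 10 uM; reaction started with 10 nM FLuc, luminescence imaged at 5 min, and concentration-response fitted by Hill equation.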

Test [6] in a line: Primary fluorescence-based thiol-reactive (MSTI) qHTS assay for identification of artifact compounds. (AID 1845221).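 Further: thiol-reactive compounds lower the probe fluorescence signal; nearly all actives have a fitted effect of over 65% in size.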 In a few lines:
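Compounds were incubated 1 h at room temperature in the dark with the MSTI probe (4 uM) in PBS pH 7.4, 2% DMSO. Signals were normalized between Acetyl-MSTI and MSTI.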

Test [7] has as its system Nanoluciferase (engineered Oplophorus gracilirostris luciferase). The test can be described thus: Primary Nanoluciferase (NLuc) qHTS assay for identification of artifact compounds. (AID 1845222).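 Further: NLuc secreted into diluted conditioned medium of S16 cells; 0% = DMSO and -100% = no enzyme.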 Put shortly: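 qHTS format, against NLuc in S16 cell-conditioned medium. Nano-Glo substrate 1:100 was added after 15 min at room temperature. Luminescence was taken after a further 5 min.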

The nature of test [8]: Primary redox qHTS assay for identification of artifact compounds. (AID 1845223).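 Further: 0% = DMSO and 100% = reference compound.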 In a few lines: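 Amplex Red (25 uM) and HRP (250 mU/mL) in HBSS, with compounds for 15 min, then 250 uM DTT for 30 min, room temperature, dark. Fluorescence 525/598 nm read; normalized to DMSO and 10 uM DA3003; Hill fit.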
Another test relates to HaCat. The test is described as follows: Cytotoxic Profiling of Annotated Libraries Using Quantitative High-Throughput Screening (AID 1296008). Further: nearly all actives have a fitted effect of over 60% in size. Further: potency means the concentration at half of the fitted maximal effect. On max response: on the % scale 0 is the no-effect control and ±100 the full control effect. Conditions: Five cell lines viability, CellTiter-Glo ATP luminescence, 48-72 h; max response: active compounds read low. In a few lines: (§1)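 Cells exposed to compounds for 48 or 72 hr at 37 degrees Celsius. Viability read as ATP-coupled luminescence with CellTiter-Glo after 10 min at room temperature.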
In general terms: ATP-based viability assays read luminescence as a measure of living cells.

For another test, the system named is NIH3T3. The description is as above. The note with it: Five cell lines viability, CellTiter-Glo ATP luminescence, 48-72 h; max response: active compounds read low. Put shortly: as §1
For the next test, the system named is C33A. The test is described as follows: Primary qHTS to identify gynecologic anti-cancer compounds using libraries of approved drugs and bioactive compounds (AID 1345084). Further: nearly all actives have a fitted effect of over 55% in size. Further: potency means the concentration at half of the fitted maximal effect. On activity change, negative = cytotoxicity: on the % scale 0 is the no-effect control and ±100 the full control effect. The note with it: Gynecologic cancer cell panel viability, ATPlite luminescence, 48 h; series mostly up to 57.5 µM. In a few lines:
(§2)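 Luminescence from the ATPlite ATP-monitoring reagent indicates viable cell number; lower signal means cytotoxicity. Cells received compound 16 h after seeding and were exposed for 48 h across five concentrations.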

The subject of another test is CAOV3. The description is as above. The note with it: Gynecologic cancer cell panel viability, ATPlite luminescence, 48 h; series mostly up to 57.5 µM. Put shortly: as §2
The test system of the next test is CASKI. The test is described as above. The note with it: Gynecologic cancer cell panel viability, ATPlite luminescence, 48 h; series mostly up to 57.5 µM. Put shortly:
as §2

A further test deals with Es-2. The description is as above. Conditions: Gynecologic cancer cell panel viability, ATPlite luminescence, 48 h; series mostly up to 57.5 µM. In a few lines:
as §2

Another test concerns Hek293T. The test is described as above. The note with it: Gynecologic cancer cell panel viability, ATPlite luminescence, 48 h, control line for the selectivity index; series mostly up to 57.5 µM. Put shortly: as §2
For another test, the system named is JEG-3. The description is as above. Conditions: Gynecologic cancer cell panel viability, ATPlite luminescence, 48 h; series mostly up to 57.5 µM. In a few lines:
as §2

The subject of the next test is OV90. The test is described as above. Conditions: Gynecologic cancer cell panel viability, ATPlite luminescence, 48 h; series mostly up to 57.5 µM. Put shortly: as §2
Another test has as its system PA-1. Described as above. The note with it: Gynecologic cancer cell panel viability, ATPlite luminescence, 48 h; series mostly up to 57.5 µM. In a few lines:
as §2

A further test has as its system Tov-21-G. The description is as above. The note with it: Gynecologic cancer cell panel viability, ATPlite luminescence, 48 h; series mostly up to 57.5 µM. Put shortly: as §2
The test system of the next test is Tov112D. The test is described as above. The note with it: Gynecologic cancer cell panel viability, ATPlite luminescence, 48 h; series mostly up to 57.5 µM. In a few lines: as §2

A number with no mark means an inactive call. Records with an inconclusive call do not appear. Calls of active or inactive are those of the source. The call rests on the fitted dose curve; in most records, active means well fitted curve in the direction sought with a large enough effect; inconclusive means small, poorly fitted or top-dose-only effect, or another doubt; inactive means no such curve, though single readings can be large; an effect the other way counts as inactive or inconclusive. *1 amine or outer side, *2 acyl side, *3 side chain or, on linkers, in order; H or OH if unused. Where a SMILES comes first, the peptide text is derived from it. [ ]: non-standard residue; d: D form. X5 = CC(CC(O[*:1])C(=O)[*:2])C(=O)O; NMeV = CN[CH](C(=O)O)C(C)C; NMeA = CN[CH](C)C(=O)O; βAla = NCCC(=O)O

Sequence of Calcium and integrin-binding protein 1 (Homo sapiens) (Q99828 whole entry, looked up): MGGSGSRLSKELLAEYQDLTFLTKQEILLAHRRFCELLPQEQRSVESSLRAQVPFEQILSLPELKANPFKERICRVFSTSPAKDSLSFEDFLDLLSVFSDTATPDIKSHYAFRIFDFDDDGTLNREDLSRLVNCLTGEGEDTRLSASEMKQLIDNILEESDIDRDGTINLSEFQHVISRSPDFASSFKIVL
Sequence of Phospholipid hydroperoxide glutathione peroxidase GPX4 (Homo sapiens) (P36969 whole entry, looked up): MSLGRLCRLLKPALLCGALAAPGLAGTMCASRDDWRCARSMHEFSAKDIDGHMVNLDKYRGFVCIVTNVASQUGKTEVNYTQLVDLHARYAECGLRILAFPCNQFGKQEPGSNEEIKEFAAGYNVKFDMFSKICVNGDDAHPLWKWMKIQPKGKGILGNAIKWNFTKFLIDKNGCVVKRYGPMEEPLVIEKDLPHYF
Sequence of Glutathione peroxidase 1 (Homo sapiens) (P07203 whole entry, looked up): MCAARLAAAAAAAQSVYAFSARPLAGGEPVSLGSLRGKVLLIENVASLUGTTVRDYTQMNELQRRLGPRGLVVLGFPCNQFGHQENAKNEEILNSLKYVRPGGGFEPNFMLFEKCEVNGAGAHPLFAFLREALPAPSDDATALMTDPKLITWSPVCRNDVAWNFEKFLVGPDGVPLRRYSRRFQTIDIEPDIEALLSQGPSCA

For `O=C(N1CCCCC1Cc1ccccc1)n1cc(-c2ccc(-c3ccccc3)cc2)nn1` (configuration not stated), the Potency entry in [1], in test [2], in [3], in test [4], in test [6] and in test [7] was “inactive” throughout. The Potency result (in test [8]; in the test on C33A; with CAOV3; in the test on CASKI; in the test on Es-2; with Hek293T) was “inactive” in each case. For the same compound, the Potency entry with JEG-3, in the test on OV90, in the test on PA-1, in the test on Tov-21-G and in the test with Tov112D was “inactive” in each case. The compound was classed as inactive (in test [5]; in the test on HaCat; in the test with NIH3T3).

`C[C@]12CC[C@@H](O)C[C@@H]1CC[C@@H]1[C@@H]2CC[C@]2(C)C(=O)[C@@H](Br)C[C@@H]12`: the Potency entry in test [1], in test [2], in [3], in test [4], in test [6] and in test [7] was “inactive” each time. Also, the Potency result (in test [8]; in the test on C33A; with CAOV3; in the test on CASKI; in the test on Es-2; in the test on Hek293T) was “inactive” in each case. Moreover, the Potency result in the test with JEG-3, with OV90, in the test with PA-1, in the test on Tov-21-G and in the test with Tov112D was “inactive” in each case. The compound was classed as inactive (in test [5]; with HaCat).

For the compound `O=C(C[C@@H]1NCCC[C@H]1O)Cn1cnc2ccccc2c1=O`, the Potency entry in test [1], in [2] and in [6] was “inactive” each time. Moreover, the call in [5] was inactive. Moreover, the Potency in the test with HaCat is 1.3 µM (active); in the test with NIH3T3, 0.366 µM (active); in the test on C33A, 0.631 µM (active); in the test on CASKI, 1.78 µM (active); in the test with Es-2, 1.41 µM (active); with Hek293T, 0.447 µM (active). Also, the Potency was 11.2 µM (active) in the test with OV90, 0.282 µM (active) in the test with PA-1, 0.794 µM (active) with Tov-21-G and 0.631 µM (active) in the test with Tov112D.

Consider `C[C@H]1CC[C@@H]2[C@@H](C)[C@H]3[C@H](C[C@H]4[C@@H]5CC=C6CC(O[C@@H]7O[C@H](CO)[C@@H](O)[C@H](O[C@@H]8O[C@H](CO)[C@@H](O)[C@H](O)[C@H]8O)[C@@H]7O[C@@H]7O[C@@H](C)[C@H](O)[C@@H](O)[C@H]7O)CC[C@]6(C)[C@H]5CC[C@]34C)N2C1` (some centres not stated), for which the Potency result in test [1], in test [3] and in test [4] was “inactive” each time. Besides, the outcome in test [5] was “inactive [at 11.6 µM]”. Also, the activity change, negative = thiol reactive in test [6] was 134% [at 11.5 µM]. Moreover, the activity, negative = inhibition in test [7] is -0.992% [at 11.6 µM]. For the same compound, the max response in the test on HaCat was -13.1%. For the same compound, in the test on NIH3T3, the call was inactive. For the same compound, the activity change, negative = cytotoxicity in the test on C33A is -12.6% [at 11.6 µM]; in the test with CAOV3 it was 17.5% [at 11.6 µM]; with CASKI it was 0.984% [at 11.6 µM]; with Es-2, -2.66% [at 11.6 µM]; in the test on Hek293T, 11.3% [at 11.6 µM]; in the test with JEG-3, -0.31% [at 11.6 µM]. The activity change, negative = cytotoxicity is -5.29% [at 11.6 µM] with OV90, 7.63% [at 11.6 µM] with PA-1, -1.56% [at 11.6 µM] with Tov-21-G and 5.33% [at 11.6 µM] with Tov112D.

`CCC(C)C1NC(=O)C(C(C)=O)=C1O` (configuration not stated): the Potency entry (in [1]; in test [2]; in test [3]; in [7]; in test [8]; in the test with C33A) was “inactive” in each case. The Potency entry in the test on CAOV3, with CASKI, in the test on Es-2, in the test with Hek293T, in the test on JEG-3 and with OV90 was “inactive” each time. The Potency entry in the test with PA-1, with Tov-21-G and in the test on Tov112D was “inactive” throughout. Also, the compound was called inactive (in test [5]; in the test on HaCat).

For `CCC(C)C1NC(=O)C2CCCN2C(=O)C(CC(C)C(=O)O)OC(=O)CCNC(=O)C(C)N(C)C(=O)C(C(C)C)N(C)C1=O` (configuration not stated) (cyclo([X5]PI[NMeV][NMeA][βAla]); configuration not given here), the Potency entry in test [1], in test [2], in test [4], in test [6], in [7] and in test [8] was “inactive” each time. Moreover, the Potency entry with C33A, with CAOV3, with CASKI, in the test on Es-2, in the test on Hek293T and with JEG-3 was “inactive” each time. For the same compound, the Potency result with OV90, with PA-1, with Tov-21-G and with Tov112D was “inactive” each time. Besides, in test [5], the compound was called inactive. Also, the values for the max response in the test on HaCat and with NIH3T3 were 4.66% and 3.88%, respectively.

The values above are taken from PubChem BioAssay (NCATS).
